Reference: PubChem BioAssay AID540333 (Southern Research Specialized Biocontainment Screening …, 2011)
Out of some 10,000 compounds screened, about 320 (3.2%) were called active. Only a selection was taken, and actives are over-represented in it overall. Unmarked numbers belong to inactive results. Cut-off read from the data, not from the text of the source: active = CPE inhibition mostly above about 9.1% (no sharp cut-off); inactive = mostly below about 7.2%.

experiment: Dengue virus cytopathic effect inhibitors, cell-based, CPE readout, HTS (AID 540333); details: Dengue virus CPE inhibition in host cells, at 20 µM; active compounds read high

SMILES | CPE inhibition
CNC(=S)N(Cc1cccs1)Cc1cc2cc(OC)ccc2[nH]c1=O | inactive
COc1ccc(C(=O)n2cc(C(=O)c3cc(C)ccc3O)cn2)cc1OC | 14.3% (active)
O=C(CNc1cccc(C(F)(F)F)c1)N/N=C/c1cccc(Br)c1 | 9% (active)
Cc1ccccc1C(=O)Nc1c2c(nc3ccccc13)CCCC2 | inactive
Cc1c(Cl)cccc1NC(=O)COC(=O)c1c2c(nc3ccccc13)CCN(Cc1ccccc1)C2 | 0.23%
CN(CC(=O)Nc1ccc(Cl)cc1)c1ccc(S(=O)(=O)N2CCCCC2)cc1[N+](=O)[O-] | 13% (active)
COc1ccc(CCNC(=O)COC(=O)C2CCCCC2)cc1 | 0.035%
Cc1c(Cl)cccc1NCC(=O)Nc1ccc(Cl)cc1F | 4.37%
CCN(CC)c1ccc(/C=N/NC(=O)c2ccco2)cc1 | 1.16%
COc1cc(NS(=O)(=O)c2ccc(Cl)cc2)c(C(=O)O)cc1OC | 0.06%
CN(C)c1ccc(N=Nc2ccccc2C(=O)OCC(=O)NCC2CCCCC2)cc1 | 0.995%
COC(=O)c1ccccc1NC(=S)N(Cc1ccc2c(c1)OCO2)Cc1cc2cc(OC)ccc2[nH]c1=O | 3.25%
Cc1ccc(-c2nn(-c3ccccc3)cc2C(=O)OCC(=O)Nc2ncc(Cl)cc2Cl)cc1 | 0.085%
CC(C)c1ccccc1NC(=O)COC(=O)Cc1c[nH]c2ccccc12 | inactive
COc1ccccc1NC(=O)c1ccc(NS(=O)(=O)c2ccc(F)c(Cl)c2)cc1 | inactive
CCCn1c(SCC(=O)N2N=C3/C(=C/c4ccc(OC)cc4)CCCC3C2c2ccc(OC)cc2)n[nH]c1=O (stereo unspecified) | 10.2% (active)
CC(C)CC(COCc1ccc(Cl)cc1)N1CCN(C(=O)c2ccc(C(F)(F)F)cc2)CCC1=O (stereo unspecified) | 12.7% (active)
O=C(Cc1ccc(Br)cc1)N1CCN(c2ccccn2)CC1 | inactive
COC(=O)Cn1c(C(=O)N2CCCC2)cc2c1C[C@H]1CN(C(=O)c3ccccc3)[C@@](Cc3ccc(F)cc3)(C(=O)OC)[C@@H]21 | 0.235%
CN(Cc1cccc(Cl)c1Cl)C(=O)c1ccc(NC(=O)CC#N)cc1 | inactive
O=C(Oc1cccc(/C=N/Nc2nc(Nc3ccccc3)nc(N3CCOCC3)n2)c1)c1ccco1 | inactive

SMILES | CPE inhibition
CCOc1ccc(/C(O)=C2/C(=O)C(=O)N(CC3CCCO3)C2c2cccs2)cc1 (stereo unspecified) | 0.87%
COc1cc(C=Nc2cccc([N+](=O)[O-])c2C)ccc1OC(C)=O | 4.63%
O=C1CC(N(Cc2cccs2)C(=O)Nc2ccccc2)C(=O)N1c1ccc(Cl)cc1 (stereo unspecified) | 0.225%
COc1ccc2c(c1)-c1nc(/N=C/c3ccc(O)c(OC)c3)sc1CC2 | 1.8%
COc1ccc(Cc2nnc(NC(=O)CSc3ccc(C)cc3)s2)cc1 | 0.25%
Cc1ccc(NC2=C(Cl)C(=O)OC2OC(=O)c2ccco2)cc1C (stereo unspecified) | 14% (active)
COc1ccc(CC(=O)Oc2cc(C)[nH]c(=O)c2[N+](=O)[O-])cc1 | inactive
O=C(COC(=O)C12CC3CC(CC(C3)C1)C2)Nc1ccc([N+](=O)[O-])cc1Br | inactive
COc1ccc(C2CC(=O)C3=C(C2)Nc2ccccc2NC3c2coc3ccccc3c2=O)cc1OC (stereo unspecified) | 51.7% (active)
CN(CC(=O)Nc1ccc(F)cc1)c1ccc(S(=O)(=O)N2CCCCC2)cc1[N+](=O)[O-] | 2.78%
COc1ccc(NC(=O)C(c2cc3c(cc2[N+](=O)[O-])OCO3)N(C)c2ccccc2)cc1 (stereo unspecified) | 1.73%
NNc1nc(-c2ccccc2)nc2sc3c(c12)CCCC3 | inactive
COc1ccc(C2OCC3(CO2)SC(=O)NC3=O)cc1 (stereo unspecified) | 0.47%
O=C(CSCc1ccccc1)Nc1ccc(F)c(F)c1 | inactive
CN(C)/N=C/c1ccc(Sc2ccc([N+](=O)[O-])cc2[N+](=O)[O-])o1 | 2.35%
Cc1cccc(CN2CCc3c(OCC(=O)NCc4ccco4)cccc3C2=O)c1 | inactive
Fc1ccc2nc(Nc3nc4c(F)cc(F)cc4s3)sc2c1 | 1.16%
O=S(=O)(NC1CCCCC1Oc1ccccc1)c1ccccc1 (stereo unspecified) | 3.28%
COc1ccc(C(=O)N[C@H](C(=O)OCC(=O)NC(=O)c2cccn2C)C(C)C)cc1 | inactive
CC(C)(C)N1C(=O)[C@H]2[C@@H](c3ccc(Br)cc3)N3C(=O)N(c4ccccc4)C(=O)[C@@]3(C)[C@H]2C1=O | 2.17%
CCN(Cc1ccccc1)C(=O)C1CCN(CC2CC=CCC2)CC1 (stereo unspecified) | inactive

SMILES | CPE inhibition
CCOC(=O)[C@H]1[C@H]2COc3ccc(Cl)cc3[C@@H]2N2C(=O)c3cc(F)c(F)cc3NC(=O)[C@@]12C | 18% (active)
Cc1ccc(CC2SC(=Nc3ccccc3)N(c3ccccc3)C2=O)cc1 (stereo unspecified) | 4.75%
S=C(N/N=C/c1ccc(Cl)cc1)N1CCOCC1 | inactive
COc1ccc(NC(=S)N(CCN(C)C)C(C)c2ccco2)cc1 (stereo unspecified) | 1.96%
CCCCCC(=O)Nc1ccccc1N1CCOCC1 | 0.445%
CC(C)(C)OC(=O)N1CCC(NC(=O)c2ncn(Cc3ccccc3)c2C(=O)NC2CCN(C(=O)OC(C)(C)C)CC2)CC1 | 39.3% (active)
CCS(=O)(=O)c1nc(S(=O)(=O)c2ccc(Cl)cc2)c(N2CCc3ccccc3C2)s1 | 0.63%
CNC(=S)N(Cc1cccs1)Cc1cc2cc(OC)c(OC)cc2[nH]c1=O | inactive
CCOC(=O)/C=C/C(=O)OCC(=O)NC(c1ccccc1)c1ccccc1 | 0.285%
O=[N+]([O-])c1ccc(CSc2nnc(Cc3ccccc3)n2-c2ccc(F)cc2)cc1 | 3.26%
Cc1cccc(-n2c(Cc3ccccc3)nnc2SCc2ccc([N+](=O)[O-])cc2)c1 | 14.3% (active)
N#Cc1ccsc1NC(=O)CN1CCN(c2ccccc2O)CC1 | inactive
Cn1c(C=O)c(C#CC(C)(C)O)c2ccccc21 | 4.96%
c1ccc(-c2csc3ncnc(NCC4COc5ccccc5O4)c23)cc1 (stereo unspecified) | 6.15%
S=C(Nc1ccccc1Oc1ccccc1)Nc1cccc(Cl)c1Cl | 12.8% (active)
O=C1c2cccc(OCC(=O)N3CCCc4ccccc43)c2CCN1Cc1ccccc1 | inactive
COc1ccc(NC(=O)COC(=O)CNS(=O)(=O)c2ccc(F)c(F)c2F)cc1OC | inactive
O=C1CCCc2c1cc(-c1ccccc1)n2-c1ccc(O)cc1 | 1.72%
COC(=O)[C@H]1[C@H](CCc2ccccc2)NC(=O)N(Cc2ccccc2)[C@@H]1C | inactive
